# Source: PubChem BioAssay (several laboratories)
# Rows were chosen to be rich in hits. Some 4.5% of all compounds tested hit in one or more screens of this group.
# PrPC surface inh = inhibitors of human cell surface prion protein PrPC; actives 0.43% (n = 370,000); P04156; inhibition, % at 13.8 µM; TR-FRET read-out; in the data active = inhibition above about 24%; note: 0% = median of the test wells and 100% = reference compound wells
# PrP UTR inh = suppresses PrP 5' UTR mRNA reporter expression; cell-based PrP 5' UTR mRNA reporter, plate reader; inhibition, % (concentration not given with the values); actives 0.35% (n = 340,000); AID 488862; in the data active = inhibition above about 52%; note: 0 = median of the neutral control wells
# BJeLR viability = kills HRASV12-expressing BJeLR cells; BJeLR (HRASV12) viability, CellTiter-Glo ATP luminescence, 48 h; actives 0.17% (n = 300,000); AID 1554; inhibition, % (test concentration not listed); in the data active = inhibition above about 50%
# PfHsp40 yeast = rescue of PfHsp40-mediated yeast toxicity | growth rescue, % at 12.5 µM | S. cerevisiae expressing PfHsp40, growth rescue, ATP luminescence | actives 0.68% (n = 340,000); in the data active = growth rescue above about 28%, passing the limit was not always enough;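 note: yeast W303a lacking pdr1 and pdr3 grown in galactose medium; growth measured after three days at 30 °C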
# GDH-TPI counter-1 = counter-screen for M. tuberculosis FBA inhibitors: GDH-TPI coupled enzymes | GDH-TPI coupled enzyme counterscreen, NADH absorbance | inhibition, % at 4.8 µM | actives 1.2% (n = 360,000); in the data active = inhibition above about 30%;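 note: 0% = DMSO wells and 100% = wells lacking the enzyme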
# FBA Mtb inh = Mtb fructose-bisphosphate aldolase inhibition | P9WQA3 | purified M. tuberculosis FBA, fluorescence read-out | inhibition, % at 1 µM | actives 2.3% (n = 360,000) | AID 588726;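 note: 0% = vehicle and 100% = reference inhibitor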
# Target sequence (P9WQA3 whole entry, looked up): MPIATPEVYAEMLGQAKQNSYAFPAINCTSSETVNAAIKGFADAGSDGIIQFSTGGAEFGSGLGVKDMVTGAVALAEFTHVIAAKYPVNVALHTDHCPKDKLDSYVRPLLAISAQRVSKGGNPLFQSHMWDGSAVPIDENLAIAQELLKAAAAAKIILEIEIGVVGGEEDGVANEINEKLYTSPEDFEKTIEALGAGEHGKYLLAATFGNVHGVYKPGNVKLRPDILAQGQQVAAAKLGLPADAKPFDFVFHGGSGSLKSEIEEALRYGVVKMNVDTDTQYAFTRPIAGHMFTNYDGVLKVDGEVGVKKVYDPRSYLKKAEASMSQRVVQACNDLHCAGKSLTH
# Mtb FBA inh conf = confirmation of M. tuberculosis fructose-bisphosphate aldolase inhibitors. shares compounds with FBA Mtb inh. purified M. tuberculosis FBA, fluorescence read-out. inhibition, % at 1 µM. actives 78% (n = 5,600). AID 651616;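 note: 0% = vehicle wells and 100% = reference inhibitor wells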
# GDH-TPI counter-2 = GDH-TPI inhibition counter-screen for FBA inhibitors; shares compounds with FBA Mtb inh; GDH-TPI coupled enzyme counterscreen, fluorescence; inhibition, % at 1 µM; actives 81% (n = 5,600); in the data active = inhibition above about 10%
# Starred values were filed as active, the others as inactive; x = no result shown; + = active, no number. Cut-off read from the data, not from the text of the source, unless noted: active = inhibition above about 27%; inactive = the rest.
SMILES,PrPC surface inh,PrP UTR inh,BJeLR viability,PfHsp40 yeast,GDH-TPI counter-1,FBA Mtb inh,Mtb FBA inh conf,GDH-TPI counter-2
O=C(c1ccccc1)N1CCN(c2ccc(N3CCOCC3)nn2)CC1,-6,-8,5,-1,1,32*,28*,30*
CCOC(=O)c1ccc(-[n+]2c(-c3ccccc3)cc(-c3ccccc3)cc2-c2ccccc2)cc1,x,-15,20,1,x,x,x,x
Cc1ccc(OC[C@@H](O)CN2CCC(C(O)(c3ccccc3)c3ccccc3)CC2)cc1,-17,x,x,x,x,x,x,x
O=c1c2ccccc2n(Cc2ccccc2)n1[C@@H](Cc1ccccc1)Cn1cc(-c2ccc(-c3ccccc3)cc2)nn1,0,x,x,x,x,x,x,x
O=S(=O)(/N=C(/Nc1cccc2ccccc12)c1ccccc1)c1ccc(Br)cc1,-1,-20,-1,1,9,0,x,x
Cn1c(-c2ccc(Cl)nc2)nc2cc(Cl)ccc21,-2,-15,8,-1,-6,18,x,x
N#Cc1cnn2c(C(F)(F)F)cc(-c3ccccc3)nc12,5,3,5,-1,15,7,x,x
CCCCCn1c(SCC(=O)c2ccccc2)nc2cc(C(=O)NCC3CCCO3)ccc2c1=O (stereo not given),-2,-7,x,0,4,4,x,x
COc1cc2ccc(=O)oc2c2ccoc12,0,-10,-4,1,18,35*,+,155*
COc1ccc2ccccc2c1C=NNC(=O)c1cc(-c2ccc(C)cc2)n[nH]1,6,x,x,x,x,x,x,x
c1ccc(-c2ccn3nnnc3n2)cc1,-8,-8,2,0,1,4,x,x
O=C(c1cccc([N+](=O)[O-])c1)N1CCOCC1,-7,-23,-13,3,-4,0,x,x
Cc1cc(=O)oc2cc(NC(=O)COc3ccccc3[N+](=O)[O-])ccc12,-10,-29,x,-1,7,18,x,x
O=C(Nc1ccccc1C(=O)NCC1CCCO1)c1ccccc1 (stereo not given),12,-18,4,-1,-3,-7,x,x
O=C(O)c1cc(Cl)c2ccccc2c1O,8,-29,1,-1,2,40*,50*,44*
CS(=O)(=O)Nc1ccc(C2=NN(C(=O)c3ccco3)C(c3ccc(F)cc3)C2)cc1 (stereo not given),10,0,-7,1,30,74*,62*,48*
Cc1cccc(NS(=O)(=O)c2ccccc2)n1,-5,-27,-5,1,2,29*,69*,59*
CCOC(=O)N1CCN(C(=O)c2cccn3c(=O)c4sccc4nc23)CC1,-14,1,x,0,53*,66*,9,-6
Cc1ccc(S(=O)(=O)Nc2ccccc2C(=O)NCc2cccnc2)cc1,-7,-20,6,-2,-2,51*,59*,48*
COc1ccc(NC(=O)C(Sc2ccccc2)c2ccccc2)c(OC)c1 (stereo not given),-2,-10,10,1,0,72*,45*,33*
CN1CCN(C(=O)c2cc([N+](=O)[O-])ccc2Cl)CC1,-20,-14,9,1,7,3,x,x
CC(C)CNC(=O)C1CSCCS(=O)(=O)N1Cc1ccc(F)cc1 (stereo not given),9,x,x,x,x,x,x,x
Cc1c(NC(=O)C2CCCN(S(=O)(=O)c3ccccc3[N+](=O)[O-])C2)c(=O)n(-c2ccccc2)n1C (stereo not given),2,x,x,x,x,x,x,x
CCOC(=O)c1c(C)c2c(=O)[nH]cnc2n1-c1ccccc1,-2,10,6,0,9,0,x,x
O=C(Nc1nnc(-c2ccccn2)o1)c1cccc(Cl)c1,-7,-13,4,4,13,-3,x,x
SMILES,PrPC surface inh,PrP UTR inh,BJeLR viability,PfHsp40 yeast,GDH-TPI counter-1,FBA Mtb inh,Mtb FBA inh conf,GDH-TPI counter-2
CCN(CC)c1ccc2ccc(=O)oc2c1,-14,-7,-2,1,6,53*,74*,67*
COc1ccccc1-c1cc(NC(C)=O)c2ncc(-c3ccc(S(C)(=O)=O)cc3)n2c1,10,x,x,x,16,59*,71*,62*
CCCc1cc(=O)[nH]c(SCC(=O)Nc2sc3c(c2C#N)CCC(C)C3)n1 (stereo not given),0,-7,-4,4,4,37*,99*,73*
Cc1ccc(-c2nc3c(=O)n(C)c4ccccc4c3o2)cc1,0,-32,-10,4,8,35*,2,-2
CNC(=O)c1cc2c(s1)CCCCCC2,4,-64,-7,-1,3,8,x,x
CC1(C)CC(=O)C2=C(C1)c1c(ccc3ccccc13)NC2c1ccco1 (stereo not given),4,-8,-8,2,1,87*,104*,89*
COC(CNC(=O)c1cnn2c(C)c(Cc3ccccc3)c(C)nc12)OC,4,-5,-2,2,10,78*,2,-4
CCCNC(=O)C(=O)NCC1CCCN1CC (stereo not given),-1,-27,15,0,-3,29*,18,13*
O=C1c2ccccc2NC(c2ccccc2)N1Cc1ccco1 (stereo not given),-7,-16,5,-1,-9,51*,3,1
C[C@H]1CN([C@@H](C)CO)C(=O)c2cc(/C=C/c3ccccc3)cnc2O[C@H]1CN(C)C(=O)c1cccc(F)c1,-7,x,x,x,3,64*,66*,58*
CN(C)C(=O)COc1ccc2ccc(=O)oc2c1,11,-14,5,4,7,23,x,x
O=S(=O)(NC1CCCCC1)c1ccc(N2CCOCC2)nc1,2,-16,9,0,3,3,x,x
O=C(NCCc1ccccc1)C1Cc2c(-c3ccc4c(c3)OCO4)ccnc2O1 (stereo not given),9,x,x,x,-4,47*,29*,36*
COc1ccc(CCNC(=O)c2ccc3c(c2)N(Cc2ccc(F)cc2)CCS3)cc1OC,14,-18,-5,1,4,72*,55*,33*
FC(F)(F)c1cccc(-c2ccn3ncnc3n2)c1,2,-10,-1,-1,0,33*,-12,-6
CC(C)N(Cc1nc(-c2ccc(Cl)cc2)no1)Cc1nccn1C,4,8,2,0,-10,-1,x,x
O=C1c2ccccc2-c2ccc(P(=O)(O)O)cc21,2,x,x,x,x,x,x,x
